In all, about 220,000 compounds went through this assay and about 2,600 (1.2%) were called active. Shown is part of a subset that was picked to be rich in actives. Unmarked numbers belong to inactive results.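 The calls were made as follows: active = activation above the mean of all tested compounds plus 3 SD, set per screening run (cut at about 8.8% in these data); inactive = the rest.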

The experiment addresses Wee1-like protein kinase (Homo sapiens) (UniProt P30291). Put plainly: Wee1 degradation inhibitors, primary screen, cell-based, HeLa, Wee1K328M-luciferase, luminescence (AID 1321).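 Also: cells exposed to compound for 20 h before luminescence read; 0% = DMSO alone and 100% = MG132 at 30 µM.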 Particulars: HeLa Luc-Wee1K328M stability, at 5 µM, active compounds read high.
For `O=c1[nH]c(=O)n(Cc2ccccc2)c(O)c1/C=N/Nc1c(F)c(F)c(F)c(F)c1F`, the activation was -0.63%.
`O=C(N/N=C/c1c(O)n(Cc2ccccc2)c(=O)[nH]c1=O)c1ccccc1`: the activation is 16.4% (active).
For `NC(=O)Nc1cccc(C(F)(F)F)c1` the value was 0.59%; for `CCCCC(=O)N/N=C/c1c(O)n(-c2ccccc2)c(=O)[nH]c1=O`, -2.55%.
Take `CN(C)CC1CCCCC1=O` (stereo not given): the activation was -1.81%.

These data come from PubChem BioAssay AID1321 (The Scripps Research Institute Molecular Screening Center, 2008).
